This is an account of results in the supplement of paper PMC6522484.

The subject of test [1] is DLD1. In words: cell viability (CellTiter-Glo) relative to plate median (fraction of plate median); higher = more viable cells. The following applies: 5 µM; treatment time 24 h; reporter: 7TFP. The essentials:
(§1)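 Two independent replicates were averaged for each reported value. Library compounds were applied at a final 5 µM for 24 h to colorectal cancer cell lines stably expressing lentiviral TCF/Wnt firefly luciferase reporters. Firefly luciferase or CellTiterGlo luminescence from each well was normalised to the plate median.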
(In general: In ATP-based viability assays light output follows the ATP content of the culture.)

The subject of the next test is HCT116. Described as above. The conditions noted are these: 5 µM; treatment time 24 h; reporter: TCF4/Wnt. The essentials:
as §1

Test [2] deals with SW480. The description is as above. The following applies: 5 µM; treatment time 24 h; reporter: 7TFP. The essentials:
as §1

The subject of test [3] is DLD1. In words: TCF/Wnt firefly luciferase reporter signal relative to plate median (fraction of plate median); higher = higher Wnt reporter signal. The following applies: 5 µM; treatment time 24 h; reporter: 7TFP. The essentials: as §1
For orientation: In a reporter assay the amount or activity of a reporter protein is the signal.

For test [4], the system named is SW480. The description is as above. The following applies: 5 µM; treatment time 24 h; reporter: 7TFP. The essentials:
as §1

± gives the standard deviation of the averaged measurements.

`CN(C)C(=O)Oc1ccc[n+](C)c1`: the cell viability amounted to 1.04 ± 0.042 in the test with DLD1 [1], 1.04 ± 0.11 in the test on HCT116 and 1.02 in the test with SW480 [2]. The “TCF/Wnt firefly luciferase reporter signal” value with DLD1 [3] was 1.08 ± 0.078; in the test with SW480 [4], 1.05 ± 0.035.
In the same order, the values of `COP(=S)(OC)Oc1ccc(SC)c(C)c1` are 1 ± 0.014, 1.07 ± 0.085, 1.04 ± 0.042, 1.07 ± 0.028 and 1.01 ± 0.1.
The matching figures for `CC(C)(C#N)O[C@@H]1O[C@H](CO)[C@@H](O)[C@H](O)[C@H]1O`: 0.945 ± 0.078, 1.06 ± 0.014, 0.992 ± 0.0014, 0.953 ± 0.036 and 0.933 ± 0.036.
The matching figures for `CC(=O)O[C@H]1CC[C@@]2(C)C(=CC[C@@H]3[C@@H]2CC[C@]2(C)C(=O)CC[C@@H]32)C1`: 1.02 ± 0.075, 1.03 ± 0.083, 0.983 ± 0.025, 0.944 ± 0.028 and 1.08 ± 0.092.
For the molecule `CC1=C2C(=CO[C@H](C)[C@H]2C)C(O)=C(C(=O)O)C1=O`, the cell viability in the test on DLD1 [1] was found to be 0.939 ± 0.076; in the test with HCT116, 1 ± 0.022; in the test on SW480 [2] it was 0.923 ± 0.027. Also, the entries for the “TCF/Wnt firefly luciferase reporter signal” value in the test on DLD1 [3] and in the test on SW480 [4] were 0.861 ± 0.13 and 0.9055 ± 0.0035, respectively.
In the same order, the values of `C[C@@H]1C[C@@H]([C@H](O)CC2CC(=O)NC(=O)C2)C(=O)[C@@H](C)C1` are 0.892 ± 0.059, 0.5955 ± 0.0035, 0.967 ± 0.076, 0.387 ± 0.088 and 0.665 ± 0.15.
For the molecule `COP(=O)(OC)OC=C(Cl)Cl`, the cell viability in the test with DLD1 [1] was determined as 1.05 ± 0.014; in the test with HCT116, 0.94 ± 0.099; with SW480 [2], 0.994 ± 0.037. The “TCF/Wnt firefly luciferase reporter signal” value was found to be 1.04 ± 0.18 in the test with DLD1 [3] and 1.03 ± 0.028 in the test with SW480 [4].
In the same order, the values of `N.N.[Cl][Pt][Cl]` are 1.1 ± 0.11, 1.07 ± 0.014, 1.02 ± 0.014, 0.939 ± 0.016 and 0.954 ± 0.08.
The matching figures for `N#Cc1c(Cl)c(Cl)c(Cl)c(C#N)c1Cl`: 0.687 ± 0.075, 0.465 ± 0.13, 1.01 ± 0.052, 0.293 ± 0.14 and 0.286 ± 0.15.
Consider `O=c1cccc2n1C[C@@H]1CNC[C@H]2C1`, for which the cell viability with DLD1 [1] stood at 0.978 ± 0.045; in the test with HCT116, 0.981 ± 0.015; in the test on SW480 [2], 1.005 ± 0.0071. The “TCF/Wnt firefly luciferase reporter signal” value in the test on DLD1 [3] was found to be 0.84 ± 0.15; with SW480 [4], 0.907 ± 0.044.
In the same order, the values of `CNC(C)C(O)c1ccccc1` (stereo not given) are 1.08 ± 0.021, 1.09 ± 0.014, 1.07 ± 0.042, 1.1 ± 0.078 and 0.905 ± 0.071.
The matching figures for `CCCC(C)(COC(N)=O)COC(=O)NC(C)C` (stereo not given): 1.06 ± 0.014, 0.994 ± 0.14, 0.97 ± 0.0042, 0.887 ± 0.088 and 0.992 ± 0.082.
Regarding `CC(C)(C)[C@]1(O)C[C@@H]2OC(=O)C[C@@]23C(=O)O[C@@H]2OC(=O)[C@H](O)[C@]213`, the cell viability in the test with DLD1 [1] is 0.922 ± 0.033; in the test on HCT116, 1.03 ± 0.05; with SW480 [2] it was 1.01 ± 0.077. In addition, the “TCF/Wnt firefly luciferase reporter signal” value with DLD1 [3] was found to be 1.17 ± 0.042; in the test with SW480 [4], 1.07 ± 0.1.
In the case of `C/C=C/[C@H]1O[C@@](O)([C@@H](C)[C@H](O)[C@H](C)[C@H]2OC(=O)/C(OC)=C/C(C)=C/[C@@H](C)[C@@H](O)[C@@H](C)[C@@H](O)[C@H](C)C/C(C)=C/C=C/[C@@H]2OC)C[C@@H](O[C@H]2C[C@@H](O)[C@H](OC(N)=O)[C@@H](C)O2)[C@@H]1C` [Concanamycin B], the cell viability in the test with DLD1 [1] amounted to 0.935 ± 0.0085; in the test with HCT116, 0.941 ± 0.011; in the test on SW480 [2], 1.05 ± 0.014. The “TCF/Wnt firefly luciferase reporter signal” value with DLD1 [3] came to 0.9065 ± 0.0064; with SW480 [4], 1.05 ± 0.042.
Turning to `CN(C)C(=S)SSC(=S)N(C)C`, the cell viability in the test on DLD1 [1] came to 0.722 ± 0.25; with HCT116 it was 0.363 ± 0.021; in the test on SW480 [2], 0.997 ± 0.033. The “TCF/Wnt firefly luciferase reporter signal” value in the test on DLD1 [3] was 0.686 ± 0.13; in the test with SW480 [4], 0.508 ± 0.12.
For the molecule `NC(=O)Cc1ccccc1` [Phenylacetamide], the cell viability came out at 1.11 ± 0.071 in the test on DLD1 [1], 1.005 ± 0.0071 in the test on HCT116 and 1.01 ± 0.016 in the test with SW480 [2]. Moreover, the “TCF/Wnt firefly luciferase reporter signal” value in the test on DLD1 [3] was 1.11 ± 0.14; with SW480 [4], 1.11.
The matching figures for `CC(=O)O[C@H]1C[C@@H]2CC[C@@H]3[C@H](CC[C@@]4(C)[C@H]3C[C@H]([N+]3(C)CCCCC3)[C@@H]4OC(C)=O)[C@@]2(C)C[C@@H]1[N+]1(C)CCCCC1`: 0.9865 ± 0.0064, 1.03 ± 0.062, 0.963 ± 0.011, 1.01 ± 0.093 and 0.9685 ± 0.0078.
As for `C[C@]12CC[C@H](Cl)C[C@@H]1CC[C@@H]1[C@@H]2CC[C@]2(C)C(=O)CC[C@@H]12` [3beta-CHLOROANDROSTANONE], the cell viability turned out to be 1.08 ± 0.05 with DLD1 [1], 0.981 ± 0.041 in the test with HCT116 and 1.06 ± 0.071 with SW480 [2]. Further, the “TCF/Wnt firefly luciferase reporter signal” value is 1.07 ± 0.13 in the test with DLD1 [3] and 1.115 ± 0.0071 in the test with SW480 [4].
In the same order, the values of `CCN1C[C@]2(OC(=O)c3ccccc3NC(C)=O)CC[C@H](OC)[C@@]34[C@@H]2C[C@@H]([C@@H]13)[C@@]1(O)C[C@H](OC)[C@H]2C[C@@H]4[C@]1(O)[C@H]2OC` are 0.987 ± 0.033, 0.988 ± 0.032, 0.9965 ± 0.005, 0.905 ± 0.083 and 0.98 ± 0.057.
The matching figures for `CC(=O)O[C@H]1CC[C@@]2(C)[C@H](CC[C@@H]3[C@@H]2CC[C@]2(C)[C@@H](C4=CC(=O)OC4)[C@@H](OC(C)=O)C[C@]32O)C1`: 0.633 ± 0.0092, 0.723 ± 0.06, 0.82 ± 0.086, 0.277 ± 0.1 and 0.592 ± 0.088.
The matching figures for `CON1C(=O)[C@H]2NC(=O)[C@]13Oc1cc(O)c(Cl)cc1[C@@H]3SS2` [Aspirochlorine]: 0.736 ± 0.087, 0.918 ± 0.017, 0.841 ± 0.026, 0.981 ± 0.28 and 1 ± 0.035.
As for `CC(C)=CCCC1(C)C=Cc2c(O)c3c(c(CC=C(C)C)c2O1)OC12C(=CC4CC1C(C)(C)OC2(C/C=C(/C)C(=O)O)C4O)C3=O` (stereo not given), the cell viability in the test with DLD1 [1] was determined as 0.911 ± 0.11; in the test on HCT116 it was 0.979 ± 0.016; with SW480 [2], 0.996 ± 0.1. In addition, the entries for the “TCF/Wnt firefly luciferase reporter signal” value in the test on DLD1 [3] and in the test on SW480 [4] were 0.848 ± 0.069 and 0.921 ± 0.054, respectively.
In the same order, the values of `COC(=O)[C@]1(C)CC[C@]2(C)CC[C@]3(C)C4=CC=C5C(=CC(=O)C(O)=C5C)[C@]4(C)CC[C@@]3(C)[C@@H]2C1` are 0.981 ± 0.0085, 1.16 ± 0.05, 1.03 ± 0.014, 1.11 ± 0.071 and 1.03 ± 0.08.
In the same order, the values of `CNC(C)[C@H](O)c1ccccc1` (stereo not given in full) are 0.976 ± 0.063, 0.917 ± 0.0099, 1.02 ± 0.03, 0.978 ± 0.2 and 1 ± 0.095.
In the same order, the values of `O=C([O-])c1ccccc1-c1c2cc(Br)c(=O)cc-2oc2[c]([Hg+])c([O-])c(Br)cc12.[Na+].[Na+].[OH-]` are 0.955 ± 0.0071, 0.961 ± 0.13, 0.945 ± 0.0099, 1 ± 0.15 and 0.934 ± 0.052.
